MEKK2 mut-MEK5 – signal of MEK5 binding to mutant human MEKK2 PB1 domain. bead flow cytometry, Alexa488-MEK5 binding to MEKK2 mutant. AID 1530. 0.35% of 290,000 active. percent response, % at 10 µM; in the data active means percent response above about 24%, passing the limit was not always enough
CHT allo act – allosterically activates the human high affinity choline transporter; CHT-expressing cells, membrane potential dye, choline EC20; active compounds read high; LV-AA mutant CHT in HEK293 cells; AID 488977; Q9GZV3; 0.49% of 310,000 active; B-score at 10 µM;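 active means initial fluorescence not abnormally high and integrated response B-score, plate-corrected, over 3 SD above library mean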
MEKK3 PB1 HTS – MEKK3-MEK5 PB1 interaction, increase or decrease; bead-based flow cytometry, Alexa488-MEK5 binding to MEKK3; actives lie on both sides; 0 = blocked by unlabeled MEK5, 100 = vehicle; binding response (% of control), % at 10 µM; 1.4% of 290,000 active;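 active means binding response more than 3 SD above or below the average of its plate-row segment, actives on both sides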;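 further: Alexa488 bead fluorescence after subtracting the streptavidin-only scavenger bead signal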
Target sequence (Q99759 whole entry, looked up): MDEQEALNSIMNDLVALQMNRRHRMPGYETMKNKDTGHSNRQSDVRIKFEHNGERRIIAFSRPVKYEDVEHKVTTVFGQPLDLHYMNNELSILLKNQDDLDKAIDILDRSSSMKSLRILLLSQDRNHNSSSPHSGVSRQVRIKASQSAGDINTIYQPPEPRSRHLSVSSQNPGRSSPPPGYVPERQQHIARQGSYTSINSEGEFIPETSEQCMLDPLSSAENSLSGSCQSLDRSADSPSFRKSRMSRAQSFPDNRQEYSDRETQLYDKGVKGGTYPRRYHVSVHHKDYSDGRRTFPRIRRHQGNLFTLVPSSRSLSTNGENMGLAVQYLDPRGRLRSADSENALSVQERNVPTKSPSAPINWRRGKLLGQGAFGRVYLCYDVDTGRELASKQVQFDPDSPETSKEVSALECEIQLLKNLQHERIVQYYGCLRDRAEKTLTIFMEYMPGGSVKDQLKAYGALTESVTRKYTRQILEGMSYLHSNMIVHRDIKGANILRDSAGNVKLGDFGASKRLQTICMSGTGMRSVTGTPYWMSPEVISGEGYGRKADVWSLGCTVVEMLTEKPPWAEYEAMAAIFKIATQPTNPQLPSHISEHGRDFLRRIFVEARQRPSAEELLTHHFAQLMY
SUMO Mot1 rescue – SUMOylation pathway inhibition by Mot1-301 growth rescue; S. cerevisiae Mot1-301 growth rescue, ATP luminescence, 38.5C; percent above DMSO median, 100 means doubled; growth rescue, % at 18.8 µM; 1% of 320,000 active; AID 2716;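 active means every valid replicate shows activation above 250% relative to neutral control wells; inactive means the rest, any valid replicate at or below 250%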;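 further: OY570 slx delta 5 strain wells were the positive control but not used for scaling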
MEKK2 WT-MEK5 – raises or lowers MEK5 binding to wildtype human MEKK2 PB1 domain; Q9Y2U5; bead flow cytometry, Alexa488-MEK5 binding to MEKK2 WT; actives lie on both sides; binding response (% of control), % at 10 µM; 1.1% of 290,000 active; in the data active means binding response below about 67% or above about 130%
CHT block – human CHT choline transport inhibition; B-score at 10 µM; AID 488975; 0.86% of 310,000 active; Q9GZV3; CHT-expressing cells, membrane potential dye, choline response; active compounds read low;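 active means B-score over 3 SD under the library average, and starting fluorescence ratio not unusually high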;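 further: choline stimulus applied at its EC90 after an EC20 pre-addition; B-score computed on integrated fluorescence ratio after choline addition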
CHT activ conf – human CHT activation, confirmatory screen. shares compounds with CHT allo act. CHT-expressing cells, membrane potential dye fluorescence (FDSS); % of choline EC20–EC90 response window; HEK293 expressing CHT LV-AA mutant; choline added at its EC20. activation, % at 10 µM. 91% of 2,500 active. AID 504833;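 active means primary screen active, with duplicate mean activation above negative control mean plus 3 SD, cut at about 11% in these data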
HEK293 MP dye – activity in parental HEK293 cells lacking CHT. shares compounds with CHT allo act. membrane potential dye fluorescence (FDSS); measured after EC20 choline addition. ratio readout change at 10 µM, hits read low. 62% of 2,500 active. AID 623908;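 active means duplicate-averaged ratio beyond 3 SD from buffer wells, up or down, though filed actives are nearly all decreases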
* hit, by the source's call; i = inactive; . = no result given. A selection: hits, their analogues and other compounds. The true share with any hit is near 4.1%.

SMILES | MEKK2 mut-MEK5 | CHT allo act | MEKK3 PB1 HTS | SUMO Mot1 rescue | MEKK2 WT-MEK5 | CHT block | CHT activ conf | HEK293 MP dye
O=C1CC(C2CCCO2)C(=O)N1c1ccc(Cl)c(Cl)c1 (configuration not stated) | 4 | i | 105 | 20 | 105 | i | . | .
Cc1ccc(Nc2cc(C)c3ccc(O)cc3n2)cc1C | 15 | i | 108 | 109 | 118 | i | . | .
Cc1sc2cc(-c3cccc([N+](=O)[O-])c3)c(-c3cccc([N+](=O)[O-])c3)c[n+]2c1C | -1 | 8.4* | 108 | -17 | 105 | i | 56* | -88*
Cc1nnc(SCCn2c(N3CCN(C)CC3)nc3c2c(=O)[nH]c(=O)n3C)s1 | -4 | 6.9* | 93 | -6 | 94 | i | 59* | -67*
CCCC[n+]1ccn(-c2nc3c([N+](=O)[O-])cccc3n2C)c1 | 3 | i | 103 | -5 | 100 | i | 67* | -55*
CN1/C(=C\C=[N+](C)c2ccccc2)C(C)(C)c2ccccc21 | -2 | 8.1* | 96 | 256 | 99 | i | 75* | -24*
COC(=O)C1C(O)=C(C(C)=Nc2cccc3ccccc23)C(=O)CC1(C)C (configuration not stated) | -18 | i | 88 | -5 | 82 | i | . | .
CCc1ccccc1NC(=O)c1ccc(-c2csc(C)n2)cc1 | 3 | i | 103 | -9 | 104 | i | 7 | i
Cc1ccc(CSCC(=O)N(C)CC(=O)Nc2ccc(Cl)c(Cl)c2)cc1 | . | i | . | 24 | . | i | . | .
Cc1cc(NCc2ccccn2)nc2ccccc12 | 4 | i | 99 | 1 | 106 | i | . | .
COc1ccc(Nc2ncnc3ccccc23)cc1 | 7 | i | 103 | -26 | 106 | i | . | .
O=C1C2C3C=CC(C2C(=O)N1CCO)C1C(=O)N(CCO)C(=O)C31 (configuration not stated) | 9 | i | 104 | -10 | 106 | i | . | .
CCN1CCN(C(=O)NC2CC(=O)N(c3ccc(OC)cc3)C2)CC1 (configuration not stated) | 0 | i | 112 | 1 | 107 | i | . | .
O=C(NCC1CC1)[C@@H]1C[C@H]1[C@@H](NP(=O)(c1ccccc1)c1ccccc1)c1ccccc1 | 4 | i | 67 | 3 | 73 | i | -9 | i
c1ccc(CN2CCN(c3nc(N4CCOCC4)c4ccccc4n3)CC2)cc1 | 1 | i | 98 | . | 104 | i | . | .
COCCCNC(=O)c1cc2c(-c3ccc(Cl)cc3)nn(C)c2s1 | 7 | i | 109 | -8 | 119 | i | . | .
COc1ccc(CN(CCc2ccccc2)Cc2ccccc2)cc1OC | 10 | i | 104 | -7 | 109 | i | . | .
Cc1ccccc1Nc1nc(N)c2ccccc2n1 | 28 | 6.8* | 161* | 144 | 173* | i | 11* | -44*
C[n+]1cccc2c(Br)ccc([O-])c21 | -6 | 6.4* | 89 | -16 | 91 | i | 58* | -48*
Cc1onc(-c2ccccc2Cl)c1C(=O)OCC(=O)N1CCCCC1 | . | . | . | 9 | . | . | . | .
CCCCn1c2c(c(=N)c3c1CCC3)CCC2 | 9 | 7.4* | 104 | -9 | 107 | i | 35* | -52*
O=C(CSc1ncnc2scc(-c3ccccc3)c12)N1CCN(c2ccccc2F)CC1 | -1 | i | 91 | -6 | 90 | i | 42* | i
Cc1cc(C)nc(/N=C(\N)N2CCCCC2)n1 | -4 | 6.9* | 95 | . | 89 | i | 52* | -41*
CCOC(=O)c1c(C)[nH]c(C(=O)OCC(=O)NCc2ccc(OC)c(OC)c2)c1C | . | . | . | 7 | . | . | . | .
CSc1nc(SCC(=O)NCC2CCCO2)c2c3c(sc2n1)CN(C)CC3 (configuration not stated) | 11 | 6.5* | 106 | 37 | 109 | i | 36* | -50*
SMILES | MEKK2 mut-MEK5 | CHT allo act | MEKK3 PB1 HTS | SUMO Mot1 rescue | MEKK2 WT-MEK5 | CHT block | CHT activ conf | HEK293 MP dye
COc1ccc(OC)c(NS(=O)(=O)c2ccc(N3CCCC3=O)cc2)c1 | 9 | 9.1* | 101 | -16 | 104 | i | 37* | i
CCCCCN1C2=NCCN2c2ccccc21 | 4 | i | 111 | -11 | 111 | i | 34* | -31*
CCOC(=O)C1CCN(C(=O)c2ccc3c(c2)NC(=O)/C(=C\c2ccc(C)cc2)S3)CC1 | 3 | i | 100 | -2 | 96 | i | . | .
Cn1c(=O)c([N+](=O)[O-])c(NCCCn2ccnc2)c2ccccc21 | 23 | i | 105 | -14 | 104 | i | 58* | -55*
Nc1cc2nc3ccccc3oc-2cc1=O | -36 | 6.8* | 72 | -11 | 72 | i | 13* | -38*
Cc1ccc2cc(C#N)c(N3CCCN(C(=S)NCCCN(C)C)CC3)nc2c1 | 15 | i | 99 | 19 | 117 | i | . | .
C/C(=N\Nc1ccc([N+](=O)[O-])cc1)c1cccc(N)c1 | . | i | . | 97 | . | i | . | .
O=C(COc1cccc2cccnc12)N/N=C1\SCC(=O)N1Cc1ccco1 | 11 | 7.2* | 104 | -18 | 97 | i | 66* | -55*
CCC(=O)NC(c1ccccc1OC)c1ccc2cccnc2c1O (configuration not stated) | 7 | i | 107 | -16 | 104 | i | . | .
CCN(CC)c1ccc(-c2nc3cnccc3n2C)cc1 | -1 | 10* | 100 | 2 | 103 | i | 33* | -49*
CCOC(=O)Cn1c(=O)c(F)cn(Cc2ccc(OC)c([N+](=O)[O-])c2)c1=O | 7 | i | 102 | 45 | 101 | i | . | .
COc1ccc(C(=O)Nc2ccncc2)c(OC)c1 | -4 | 6.6* | 108 | 202 | 93 | i | 21* | -56*
CC(C)c1nc(N2CCN(C(=O)c3ccco3)CC2)c(C#N)c2c1COC(C)(C)C2 | -2 | 6.6* | 104 | 0 | 96 | i | 23* | i
N#C/C(=C(/O)c1ccc([N+](=O)[O-])o1)c1nc2ccccc2[nH]1 | -19 | i | 88 | 3 | 83 | i | . | .
